Experimental data from PubChem BioAssay AID1159580 (chemical genetic matrix, 2015).
Values joined by “and” are separate entries in the source; they are usually repeats but may differ in a detail not shown here. Identical values can stand only once. The whole screen tested about 5,500 compounds, of which about 2,000 (36%) were called active. Not shown: some 18% with an inconclusive outcome. Cut-off read from the data, not from the text of the source: active = normalized growth mostly below about 0.91 (no sharp cut-off); inconclusive = no clear call, values can overlap the other calls; inactive = mostly above about 0.92. Some of the results follow.

Experiment: chemical genetic growth profiling, strain panel (AID 1159580);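 note: tested at 20 µM; growth read once vehicle control cultures reached saturation at 30 °C; 1 = growth at the plate median or of vehicle wells; lower values mean less growth of the strain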
Conditions: S. cerevisiae deletion strains, growth OD

Measured: normalized growth

Cc1ccsc1/C=C/C1=NCCCN1C
inactive: locus YAL013W, strain DEP1, active compounds read low 1.01 | locus YAL021C, strain ccr4, active compounds read low 1 | locus YAL026C, strain drs2, active compounds read low 0.996 | locus YAL030W, strain snc1, active compounds read low 0.996 | locus YBL061C, strain skt5, active compounds read low 0.984 | locus YBR009C, strain hhf1, active compounds read low 1 | locus YBR021W, strain FUR4, active compounds read low 1.02 | locus YBR023C, strain chs3, active compounds read low 0.984 | locus YBR171W, strain sec66, active compounds read low 0.99 | locus YBR229C, strain ROT2, active compounds read low 1.01 | locus YBR231C, strain swc5, active compounds read low 1.07 | locus YBR279W, strain paf1, active compounds read low 0.992 | locus YCL011C, strain gbp2, active compounds read low 0.982 | locus YCL016C, strain dcc1, active compounds read low 0.996 | locus YCL029C, strain bik1, active compounds read low 0.969 | locus YCL061C, strain MRC1, active compounds read low 0.992 | locus YCL069W, strain vba3, active compounds read low 0.986 | locus YCR088W, strain abp1, active compounds read low 0.993 | locus YDL005C, strain med2, active compounds read low 0.983 | locus YDL035C, strain GPR1, active compounds read low 1.02 | locus YDL040C, strain nat1, active compounds read low 0.985 | locus YDL074C, strain BRE1, active compounds read low 0.995 | locus YDL101C, strain DUN1, active compounds read low 0.991 | locus YDL134C, strain PPH21, active compounds read low 1.02 | locus YDL185W, strain tfp1, active compounds read low 0.938 | locus YDL192W, strain arf1, active compounds read low 0.972 | locus YDR001C, strain nth1, active compounds read low 0.996 | locus YDR069C, strain doa4, active compounds read low 0.993 | locus YDR101C, strain arx1, active compounds read low 0.965 | locus YDR137W, strain rgp1, active compounds read low 0.941 | locus YDR150W, strain NUM1, active compounds read low 0.998 | locus YDR159W, strain sac3, active compounds read low 0.998 | locus YDR162C, strain NBP2, active compounds read low 1.01 | locus YDR195W, strain ref2 1.01 | locus YDR297W, strain sur2, active compounds read low 1 | locus YDR318W, strain mcm21, active compounds read low 0.972 | locus YDR334W, strain swr1, active compounds read low 0.986 | locus YDR335W, strain msn5, active compounds read low 0.991 | locus YDR388W, active compounds read low 0.98 | locus YDR392W, strain spt3, active compounds read low 0.992 | locus YDR502C, strain sam2, active compounds read low 1 | locus YEL003W, strain gim4, active compounds read low 0.996 | locus YEL037C, strain rad23, active compounds read low 0.995 | locus YEL061C, strain CIN8 (second series), active compounds read low 0.992 | locus YEL061C, strain CIN8, active compounds read low 1 | locus YER015W, strain faa2, active compounds read low 0.971 | locus YER016W, strain bim1, active compounds read low 0.982 | locus YER110C, active compounds read low 0.982 | locus YER111C, strain swi4, active compounds read low 0.989 | locus YER155C, strain BEM2 (second series), active compounds read low 1 | locus YER155C, strain BEM2, active compounds read low 0.988 | locus YER167W, strain BCK2, active compounds read low 1.01 | locus YFR010W, strain ubp6, active compounds read low 0.992 | locus YGL078C, strain dbp3, active compounds read low 0.984 | locus YGL086W, strain mad1, active compounds read low 1.01 | locus YGL167C, strain pmr1, active compounds read low 0.987 | locus YGL173C, strain kem1, active compounds read low 0.987 | locus YGL227W, strain vid30, active compounds read low 0.991 | locus YGL240W, strain doc1, active compounds read low 1 | locus YGL248W, strain PDE1, active compounds read low 1.02 | locus YGL253W, strain hxk2, active compounds read low 0.995 | locus YGR078C, strain PAC10, active compounds read low 1 | locus YGR135W, strain pre9, active compounds read low 1.01 | locus YGR229C, strain SMI1, active compounds read low 1.03 | locus YGR252W, strain gcn5, active compounds read low 1.06 | locus YHR013C, strain ard1, active compounds read low 0.978 | locus YHR027C, strain rpn1, active compounds read low 0.982 | locus YHR030C, strain SLT2, active compounds read low 1 and 0.986 | locus YHR079C, strain IRE1 (second series), active compounds read low 0.963 | locus YHR079C, strain IRE1, active compounds read low 0.974 | locus YHR094C, strain hxt1, active compounds read low 0.956 | locus YHR129C, strain ARP1, active compounds read low 1 | locus YHR142W, strain chs7, active compounds read low 0.997 | locus YHR200W, strain rpn10, active compounds read low 0.984 | locus YIL066C, strain RNR3, active compounds read low 0.998 | locus YIL073C, strain SPO22, active compounds read low 0.91 | locus YIL125W, strain kgd1, active compounds read low 0.984 | locus YIR030C, strain dcg1, active compounds read low 0.976 | locus YJL092W, strain hpr5, active compounds read low 0.993 | locus YJL095W, strain BCK1 (second series), active compounds read low 0.991 | locus YJL095W, strain BCK1, active compounds read low 0.988 and 1 | locus YJL115W, strain asf1, active compounds read low 0.99 | locus YJL129C, strain trk1, active compounds read low 0.985 | locus YJL134W, strain LCB3, active compounds read low 1 | locus YJL154C, strain vps35, active compounds read low 0.984 | locus YJL164C, strain tpk1, active compounds read low 0.99 | locus YJL166W, strain qcr8, active compounds read low 0.994 | locus YJL168C, strain set2, active compounds read low 0.984 | locus YJL187C, strain SWE1 (second series), active compounds read low 0.99 | locus YJL187C, strain SWE1, active compounds read low 0.997 | locus YJR043C, strain POL32, active compounds read low 1.01 | locus YJR066W, strain TOR1, active compounds read low 0.967
